According to ChEMBL document CHEMBL3988442, “University of Dundee, Small-Polar-MMV Screening Library” (2021):

Key:
[1] = target: T1, Aspartate--tRNA(Asp/Asn) ligase (Mycobacterium tuberculosis (strain ATCC 25618 / H37Rv)) (UniProt P9WFW3); assay: Assay for Asp RNA synthetase-1 from Mycobacterium tuberculosis; format: functional; parameters: scale not given: direction of the effect not stated beside the values; conditions: 30 µM; note: in the data most compounds retested in dose-response had high values
T1 sequence (whole entry): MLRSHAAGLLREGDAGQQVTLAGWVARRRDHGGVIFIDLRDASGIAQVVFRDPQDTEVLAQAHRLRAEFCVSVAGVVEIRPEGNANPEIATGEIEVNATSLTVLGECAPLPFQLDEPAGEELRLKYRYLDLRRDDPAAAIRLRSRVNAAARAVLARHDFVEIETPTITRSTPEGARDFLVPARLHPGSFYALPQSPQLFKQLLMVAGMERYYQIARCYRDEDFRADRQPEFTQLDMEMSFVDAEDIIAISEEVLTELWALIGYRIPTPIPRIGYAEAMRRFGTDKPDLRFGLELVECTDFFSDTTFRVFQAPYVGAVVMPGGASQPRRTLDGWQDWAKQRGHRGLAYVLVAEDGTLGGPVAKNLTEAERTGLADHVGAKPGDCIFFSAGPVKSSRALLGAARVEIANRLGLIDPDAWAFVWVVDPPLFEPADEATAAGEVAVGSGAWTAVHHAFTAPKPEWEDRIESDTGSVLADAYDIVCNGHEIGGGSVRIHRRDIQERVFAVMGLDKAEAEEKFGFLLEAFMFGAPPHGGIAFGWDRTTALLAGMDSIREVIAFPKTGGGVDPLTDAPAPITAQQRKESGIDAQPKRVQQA

[2] = target: Shiga toxin 2 (Escherichia coli O157:H7) (UniProt P09385+P09386); assay: E. coli 0.157:H7 Shiga Toxin SOP - stx2 screening assay; format: functional; parameters: scale not given: direction of the effect not stated beside the values; conditions: 30 µM

COc1ccc(C(=O)N(Cc2cnn(C)c2)C(C)C)cc1Br
Percent Effect [1]: -1.07% | Percent Effect [2]: 5.59%

Cc1ccc(NC(=O)N2CCN(Cc3noc(C4CC4)n3)CC2)cc1
Percent Effect [1]: -2.14% | Percent Effect [2]: -9.31%

CN(CCN1CCOCC1)C(=O)CCCc1ccccc1
Percent Effect [1]: -6.41% | Percent Effect [2]: 0.944%

CCOC(=O)CCNC(=O)N1CCN(c2nc3ccccc3n2C)CC1
Percent Effect [1]: -4.71% | Percent Effect [2]: -68.4%

Cc1cnn(CC2CCCN2C(=O)CCc2c(C)noc2Cl)c1 (configuration not stated)
Percent Effect [1]: 2.73% | Percent Effect [2]: -4.86%

COC(=O)CNC(=O)CSCc1nc(O)c2cc(C(C)C)sc2n1
Percent Effect [1]: -0.639% | Percent Effect [2]: -7.38%

Cc1ncsc1CCC(=O)N1CCCC[C@H](N(C)C)C1
Percent Effect [1]: -3.74% | Percent Effect [2]: 3.62%

CC(CN1CCOCC1)NCc1nncn1C1CCCCC1 (configuration not stated)
Percent Effect [1]: 0.0836% | Percent Effect [2]: -15.5%

CC(C)OCCC(=O)N(C)CCCc1cc(-c2ccccc2)no1
Percent Effect [1]: 2.1% | Percent Effect [2]: 38.9%

O=C(c1cccnc1)N1CCCC2(CCN(c3ccsc3)C2=O)C1 (configuration not stated)
Percent Effect [1]: 7.21% | Percent Effect [2]: -14.1%

CN(C)[C@@H]1CCN(c2ncccn2)[C@H]1Cc1ccccc1
Percent Effect [1]: -0.0594% | Percent Effect [2]: -1.36%

Cn1cc(CN2CCCn3cnc(CN4CCCC4=O)c3C2)cn1
Percent Effect [1]: 2.39% | Percent Effect [2]: -3.11%

CCN(Cc1ccc2c(c1)OCCO2)S(=O)(=O)N(C)C(C)C
Percent Effect [1]: -0.607% | Percent Effect [2]: 9.34%

CN(C)C(=O)COC[C@]12COC[C@H]1CN(Cc1ccoc1)C2
Percent Effect [1]: -2.38% | Percent Effect [2]: -7.04%

Fc1ccc(CN2CCCC2c2cncc(-n3ccnc3)n2)cc1 (configuration not stated)
Percent Effect [1]: 3.75% | Percent Effect [2]: 24.5%

Cc1cnn(CC2CN(CC(=O)NCCc3cccs3)CCO2)c1 (configuration not stated)
Percent Effect [1]: -11.2% | Percent Effect [2]: 6.55%

CCNC(=O)c1nc2c(s1)CCCN2S(C)(=O)=O
Percent Effect [1]: 7.8% | Percent Effect [2]: -17.3%

CN(C)C(=O)N1C[C@H]2CN(Cc3cccc(F)c3)C(=O)[C@H]2C1
Percent Effect [1]: -2.95% | Percent Effect [2]: -2.65%

C=C(Cl)CN1CCC(C(=O)c2cc(F)ccc2F)CC1
Percent Effect [1]: -0.256% | Percent Effect [2]: 18.4%

CCCc1n[nH]c(C2CN(C(=O)CCCn3cccn3)CCO2)n1 (configuration not stated)
Percent Effect [1]: -0.947% | Percent Effect [2]: -21.7%

Cc1nc(C)c(C(=O)NCCNC(=O)Cc2cccc(F)c2)s1
Percent Effect [1]: 4.17% | Percent Effect [2]: 6.14%

COc1c(CNC2CCCc3ccccc32)c(C(C)C)nn1C (configuration not stated)
Percent Effect [1]: -0.233% | Percent Effect [2]: -10.1%

COc1ccc(CN2CCCC2Cn2nc(C)nc2C)cc1F (configuration not stated)
Percent Effect [1]: -1.56% | Percent Effect [2]: -0.778%

CCCOc1ccc(CNC2CCCc3c2cnn3CC)cc1OC (configuration not stated)
Percent Effect [1]: -1.51% | Percent Effect [2]: -22.9%

O=C(c1cc(=O)[nH]c(=O)[nH]1)N1CCCCC1c1nc2cc(F)ccc2[nH]1 (configuration not stated)
Percent Effect [1]: -0.139% | Percent Effect [2]: 9.59%

Cc1ccc(C)c(C(NC(=O)C2CC2)c2cccnc2)c1 (configuration not stated)
Percent Effect [1]: -0.277% | Percent Effect [2]: -13.4%

CCc1ncc2c(n1)CN(Cc1nc(-c3ccccn3)no1)CC2
Percent Effect [1]: 0.141% | Percent Effect [2]: -30.2%

Cc1ccc(C)c(CNC(=O)NC(C)(C(=O)O)c2ccco2)c1 (configuration not stated)
Percent Effect [1]: 4.16% | Percent Effect [2]: 17%

Cc1ccoc1C(=O)NC1CCN(Cc2csc3c(F)cccc23)CC1
Percent Effect [1]: -0.83% | Percent Effect [2]: -64.2%

Cc1nc(CN2CCCC(NCc3c(C)nc4sccn34)C2)no1 (configuration not stated)
Percent Effect [1]: 2.46% | Percent Effect [2]: -20.2%

CN(Cc1ccco1)[C@@H]1CN(C(=O)c2ccnnc2)[C@@H]2CCCO[C@H]12
Percent Effect [1]: -2.73% | Percent Effect [2]: -1.33%

O=C(NCc1nnc2ccccn12)N1CCc2sccc2C1
Percent Effect [1]: -2.69% | Percent Effect [2]: 1.75%

Cc1ccc(N2CCCN(C(=O)c3c(C)oc(C)c3C)CC2)nn1
Percent Effect [1]: 1.16% | Percent Effect [2]: -1.2%

Cc1nnc(CN2CCCC(c3cc(C(N)=O)[nH]n3)C2)o1 (configuration not stated)
Percent Effect [1]: -2.96% | Percent Effect [2]: 4.59%

CCc1nccn1C1CCCN(C(=O)c2cnn(C)c2C2CC2)C1 (configuration not stated)
Percent Effect [1]: -4.23% | Percent Effect [2]: 21.1%

CCc1nccn1C1CCCN(C(=O)c2cnc3ccccc3n2)C1 (configuration not stated)
Percent Effect [1]: 1.02% | Percent Effect [2]: 11.4%

CC(C)(C)c1cn2nc(N3CCC[C@@H]3CO)sc2n1
Percent Effect [1]: -3.63% | Percent Effect [2]: -8.45%

Cc1ncc2c(n1)CCN(C(=O)Cc1c(C)noc1C)C2
Percent Effect [1]: -2.87% | Percent Effect [2]: -13.9%

Fc1ccc(OCc2noc(CN3CCc4cncnc4C3)n2)cc1
Percent Effect [1]: -0.7% | Percent Effect [2]: -1.88%

Cn1cccc1CN1CCC2(CCCN(C(=O)Cc3cccnc3)C2)C1 (configuration not stated)
Percent Effect [1]: 4.47% | Percent Effect [2]: -14.5%

Cc1ccc(NC2CCN(C(=O)CC3CCCO3)CC2)nn1 (configuration not stated)
Percent Effect [1]: -2.07% | Percent Effect [2]: 4.7%

CC[C@@]1(O)CCN(C(=O)c2ccc(SC)cc2)C[C@H]1O
Percent Effect [1]: -1.2% | Percent Effect [2]: 5.8%

O=C(Cn1nc2c(cc1=O)CCCC2)N[C@@H](C(=O)O)c1ccccc1
Percent Effect [1]: -1.42% | Percent Effect [2]: -35.6%

CC(C)Cc1nc(OCC(=O)O)c(C#N)c2c1CCC2
Percent Effect [1]: 0.639% | Percent Effect [2]: -5.61%

Brc1cc2c(cc1CN1CCC(N3CCCCC3)CC1)OCCO2
Percent Effect [1]: -2.09% | Percent Effect [2]: -51.2%

COCCC(=O)Nc1ccnc(Oc2ccccc2)c1
Percent Effect [1]: 13.9% | Percent Effect [2]: -27.8%

CC(=O)c1cc(CC(=O)NCc2c(F)cccc2F)cs1
Percent Effect [1]: -0.993% | Percent Effect [2]: 4.94%

Cc1csc(N2CCN(C(=O)CCc3nccs3)CC2)n1
Percent Effect [1]: 2.49% | Percent Effect [2]: 7.79%

OCCn1cc(CN2CCN(CCOc3ccccc3)CC2)cn1
Percent Effect [1]: 0.728% | Percent Effect [2]: 13.3%

O=C(NCC1(N2CCOCC2)CCSC1)Nc1ccc(F)cc1 (configuration not stated)
Percent Effect [1]: 2% | Percent Effect [2]: -8.73%

CC(C)Cc1noc(CN(C)C(=O)C2COc3ccccc3C2)n1 (configuration not stated)
Percent Effect [1]: -1.81% | Percent Effect [2]: -46.4%
